Reference: PubChem BioAssay AID624330 (Southern Research Specialized Biocontainment Screening …, 2012)
The whole screen tested about 340,000 compounds, of which about 2,100 (0.62%) were called active.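 Rule for the calls: active = first-screen hits whose inhibition reached a set limit at any dose in the follow-up dose series; inconclusive = inhibition above the set first-screen limit but never retested; inactive = the rest.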 A selection follows. Measured potencies and affinities stand elsewhere.

target: Rac GTPase-activating protein 1 (Homo sapiens) (UniProt Q9H0H5); assay: blockers of MgcRacGAP-driven Rac1 GTP hydrolysis – biochemical, ADP Hunter fluorescence, primary and confirmatory, confirmation (AID 624330); conditions: MgcRacGAP-stimulated Rac1 GTP hydrolysis, at 30 µM, stronger effect = higher value, GST-tagged Rac1 F28L mutant substrate;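 note: fluorescence reports GDP produced by GAP-driven GTP hydrolysis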
Sequence (Q9H0H5 whole entry, looked up): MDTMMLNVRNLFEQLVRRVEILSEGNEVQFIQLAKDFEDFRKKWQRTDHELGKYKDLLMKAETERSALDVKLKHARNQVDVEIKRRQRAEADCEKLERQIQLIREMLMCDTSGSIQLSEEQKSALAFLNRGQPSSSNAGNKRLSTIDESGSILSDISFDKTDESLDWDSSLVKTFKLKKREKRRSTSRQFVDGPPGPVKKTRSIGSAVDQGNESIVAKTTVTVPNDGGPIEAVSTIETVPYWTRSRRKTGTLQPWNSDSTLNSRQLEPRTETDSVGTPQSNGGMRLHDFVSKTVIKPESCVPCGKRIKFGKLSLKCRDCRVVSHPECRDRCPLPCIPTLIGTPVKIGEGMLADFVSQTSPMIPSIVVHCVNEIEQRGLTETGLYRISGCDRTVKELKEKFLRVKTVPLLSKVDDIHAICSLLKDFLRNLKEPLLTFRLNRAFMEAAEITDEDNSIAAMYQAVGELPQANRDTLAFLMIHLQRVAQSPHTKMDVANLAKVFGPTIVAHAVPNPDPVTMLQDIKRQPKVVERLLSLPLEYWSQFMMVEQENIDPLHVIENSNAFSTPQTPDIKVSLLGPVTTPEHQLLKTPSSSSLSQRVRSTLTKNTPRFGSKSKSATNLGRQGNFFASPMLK

inhibition, inactive:
Cc1ccc(OCCOC(=O)Cn2nc(C)c([N+](=O)[O-])c2C)cc1 7.43%
Cc1cccc(C)c1OCC(O)CN1CCN(c2ccccc2)CC1 (stereo not given) 4.36%
O=C(Oc1ccc(/C=N/n2cnnc2)cc1)c1cccc([N+](=O)[O-])c1 13.5%
Cc1cccc(C(=O)Oc2ccc(/C=N/NC(=O)Cc3ccc([N+](=O)[O-])cc3)cc2)c1 1.03%
CC1=NNC(=O)C1CC(=O)N/N=C/C(C)=C/c1ccccc1 (stereo not given) 13.2%
Cn1c(=O)c2c(nc(CN3CCCCC3)n2CCc2ccccc2)n(C)c1=O 18.6%
Cc1ccc(OCC(=O)N2CCN(S(=O)(=O)c3ccccc3[N+](=O)[O-])CC2)cc1 5.54%
COc1cc(/C=N/NC(=O)CCC(=O)NC2CCCCC2)ccc1C 9.37%
COc1ccc(/C=N/NC(=O)CCCC(=O)NC2CCCCC2)cc1 2.54%
COc1ccc(/C=N/NC(=O)CC(=O)NC2CCCCC2)cc1 6.51%
C=CCOc1ccc(/C=N/NC(=O)C(C)Sc2ccccn2)cc1OC (stereo not given) 6.97%
CCCOc1ccc(/C=N/NC(=O)C(C)Sc2ccccn2)cc1OCC (stereo not given) 9.98%
COC(=O)c1ccc(/C=N/NC(=O)CC(=O)NC2CCCCC2)cc1 -3.55%
CN(NC(=O)Nc1ccc(Cl)cc1)c1ncc(C(F)(F)F)cc1Cl 7.17%
Cc1ccc(/C=N/NC(=O)NN(C)c2ncc(C(F)(F)F)cc2Cl)cc1 4.41%
CCS(=O)(=O)N1CCC(C(=O)Nc2cc(Cl)ccc2O)CC1 6.74%
Cn1cc(CN2CCCC(C(=O)c3nccn3C)C2)c(-c2cccc(Cl)c2)n1 (stereo not given) 0.46%
COc1ccc(C)c2sc(N(CCCN(C)C)C(=O)CS(=O)(=O)c3ccc(F)cc3)nc12 2.17%
CCOC(=O)Cc1nnc(NC(=O)CSc2ccc(Cl)cc2)s1 0.78%
COc1ccc(C(=O)O/N=C(/c2ccccc2)c2ccncc2)cc1 4.95%
COc1ccc(C2C(=O)c3ccccc3C2=Nc2ccc(Br)cc2)cc1 (stereo not given) 8.86%
CCC(C)[C@H](NC(=O)OC(C)(C)C)C(=O)N/N=C/c1ccc2cc(OC)ccc2n1 (stereo not given in full) 7.33%
NS(=O)(=O)c1ccc(NC(=O)COC(=O)CCCN2C(=O)c3cccc4cccc(c34)C2=O)cc1 1.26%
Cc1cc(C(=O)Nc2ccc(F)cc2F)on1 9.92%
CCn1c(SCC(=O)NCc2ccc(F)cc2)nc2c(c1=O)SC(C)C2 (stereo not given) 18%
Oc1ccc(/C=N/NC(=S)NC2CC3CCC2C3)cc1 (stereo not given) 16.9%
O=C(CSc1cccc2cccnc12)N/N=C/c1cccc(O)c1 3.05%
COc1ccc(C=NNC(=O)CCCC(=O)NN=Cc2ccc(OC)c(O)c2)cc1O 23%
CCOc1cc(/C=N/NC(=O)C(=O)N/N=C/c2ccc(O)c(OCC)c2)ccc1O 10.8%
COc1cccc(/C=N/NC(=S)NC2CC3CCC2C3)c1OC (stereo not given) -1.35%
C=CCOc1cccc(/C=N/NC(=O)C(OC)c2ccccc2)c1 (stereo not given) 7.19%
COc1cccc(/C=N/NC(=O)CSc2cccc3cccnc23)c1 5.24%
CCOc1ccc(/C=N/NC(=O)C(OC)c2ccccc2)cc1 (stereo not given) 3.79%
CCCCc1nnc(NC(=O)CN2C(=O)C3CCCCC3C2=O)s1 (stereo not given) 6.64%
O=C(N/N=C\c1cn[nH]c1-c1ccccc1)c1ccc([N+](=O)[O-])cc1 9.27%
O=S(=O)(c1ccc(Cl)cc1)N1CCN(Cc2cccnc2)CC1 2.76%
Cc1c(C(=O)N2CCN(S(=O)(=O)c3ccccc3)CC2)oc2ccc(Br)cc12 2.23%
Cc1ccccc1SCC(=O)NCC(c1ccc(F)cc1)N1CCOCC1 (stereo not given) 8.44%
N#CC1(NC(=O)CN2CCc3ccccc3C2)CCCC1 -8.1%
C#CCN1C=CC(=O)[C@@H](OC(=O)Nc2ccc(C)cc2)[C@H]1c1ccccc1Br -0.32%
O=C(O)C1C2C=CC(C2)C1C(=O)NC1CCS(=O)(=O)C1 (stereo not given) 10.3%
O=C(NNC(=O)c1cccc(C(F)(F)F)c1)c1ccncc1 8.11%
Cc1cc(SCC(=O)Nc2ccc(O)cc2)n2ncc(-c3ccccc3)c2n1 4.14%
CC1(C)N=C(SCC(=O)Nc2ccc(Cl)cc2)C(c2ccc(Cl)cc2)=N1 2.66%
COc1cc(C(=O)NNC(=O)c2cc(=O)[nH]c3ccccc23)cc(OC)c1OC 5.5%
CCOc1ccc(/C=N/NC(=O)Nc2ccccc2)cc1 10.7%
COc1cc(/C=N/NC(=O)Nc2ccccc2)ccc1OC(C)=O 13.7%
CCN(CC)S(=O)(=O)c1ccc(OC)c(NC(=O)c2cn(CC)c3nc(C)ccc3c2=O)c1 7.32%
CCOC(=O)COc1cccc2c(=O)n(CC(N)=O)ccc12 3.81%
COc1ccc(C=C2NC(=S)NC2=O)cc1 14.2%
CCOc1ccc(/C=C2\NC(=S)NC2=O)cc1 -0.61%
COC(=O)Cc1ccc(NC(C)=O)cc1 3.66%
CC(=O)Nc1ccc(OC(=O)c2ccc(Cl)cc2)cc1 -3.42%
CCOC(=O)/C(=C/Nc1ccc(F)c(F)c1)[N+](=O)[O-] -8.37%
Cc1cc(C)c2[nH]c(=O)c(C(c3nnnn3C(C)(C)C)N3CCN(C(=O)c4ccco4)CC3)cc2c1 (stereo not given) 1.84%
Cc1cc(N(C)C)ccc1N=Nc1ccc2ncccc2c1 3.61%
Nc1ccc(-c2cnc(-c3ccc(N)cc3)nc2)cc1 9.16%
CC(=O)c1ccc(N=Nc2ccc(N)cc2)cc1 0.6%
Nc1ccc(-c2nnc(-c3ccc(N)cc3)o2)cc1 12.9%
Nc1ccc(Sc2ccc([N+](=O)[O-])cc2)cc1 7.67%
Nc1ccc(CCc2ccc(N)cc2)cc1 13.9%
Nc1ccc(SC(F)(F)F)cc1 -3.64%
CN(C)c1ccc(N=Nc2ccccc2Br)cc1 8.09%
Cc1ccccc1C(=O)OCC(=O)Nc1cccc(S(=O)(=O)N2CCCCC2)c1 11.7%
CN(C)S(=O)(=O)c1ccc(Cl)c(NC(=O)COc2ccccc2[N+](=O)[O-])c1 6.09%
CCN(CC1CCCO1)C(=O)c1cc(COc2ccc(OC)cc2Cl)on1 (stereo not given) -11.4%
C[C@H](CO)N1C[C@H](C)[C@@H](CN(C)C(=O)Nc2ccccc2)Oc2c(NS(=O)(=O)c3ccc(F)cc3)cccc2C1=O 3.18%
Cc1ccc(OCC(=O)Nc2ccc3oc(=O)ccc3c2)cc1 4.26%
O=C(Cc1ccsc1)N1CCN(S(=O)(=O)c2cccc(F)c2)CC1 -3.87%
CC1Cc2ccccc2N1C(=O)CN1CCCCC1 (stereo not given) 2.91%
CCN1CCN(CC(=O)N2c3ccccc3CC2C)CC1 (stereo not given) 22.6%
CN(Cc1cccc(F)c1)C(=O)C1CC(=O)N(c2ccc3c(c2)OCCO3)C1 (stereo not given) 4.27%
Cc1c(Cl)ccc(S(=O)(=O)N2CCN=C2c2ccccc2)c1Cl 4.68%
Cc1cc(Cl)cc2sc(NC(=O)c3ccco3)nc12 5.28%
Cc1cc(Cl)cc2sc(NC(=O)C3CC3)nc12 5.72%
CCS(=O)(=O)CCSc1nc2ccccc2o1 -5.63%
C/C(O)=C\c1nc2ccccc2oc1=O 18.1%
CCCCCN1C(C)=CC(=C(C#N)C#N)C=C1C 9.16%
Cc1cccc2sc(N(CCN(C)C)C(=O)c3ccc4ccccc4c3)nc12 5.08%
O=c1[nH]cc(S(=O)(=O)N2CCN(c3ccc(F)cc3)CC2)c(=O)[nH]1 2.66%
Cc1cc(C(=O)Nc2nccs2)c2cc(F)ccc2n1 4.04%
Cc1ccc(S(=O)(=O)N2CCCCC2)cc1NC(=O)c1ccco1 15.5%
O=C(CNCc1ccco1)Nc1cc(S(=O)(=O)N2CCOCC2)ccc1N1CCCC1 24.8%
O=C(COC(=O)c1ccco1)Nc1cccc(S(=O)(=O)N2CCCCC2)c1 0.12%
O=C(Nc1cccc(S(=O)(=O)N2CCCCC2)c1)c1ccco1 -7.5%
Cc1ccc(S(=O)(=O)N2CCOCC2)cc1C(=O)NCc1cccnc1 5.2%
Cc1ccc(S(=O)(=O)N2CCOCC2)cc1NC(=O)CNCc1ccccc1Cl 8.04%
COc1ccc(CNC(N)=O)cc1OC 5.81%
CN(C)S(=O)(=O)c1ccc(NC(=O)CN2C(=O)NC3(CCCC3)C2=O)cc1 4.79%
CCCN(C(=O)c1c(CC)noc1C)c1c(N)n(Cc2ccccc2)c(=O)[nH]c1=O 7.17%
CC1(NC(=O)N2CCCCC2)CCS(=O)(=O)C1 (stereo not given) 6.45%
O=C1CC(c2ccc(F)cc2)CC(O)=C1C=NCCN1CCNCC1 (stereo not given) 10.7%
COc1ccc(-c2csc3ncnc(N4CCN(c5ccccc5OC)CC4)c23)cc1 8.39%
O=C(OCC(=O)N1CCN(C(=O)c2ccco2)CC1)c1ccc(Cl)nc1 2.2%
COCCNC(=O)c1ccc(N2CC3CC(C2)c2cccc(=O)n2C3)c(NC(=O)c2cc(OC)cc(OC)c2)c1 (stereo not given) 10.3%
